Screening results: PubChem, Broad Institute
An excerpt weighted towards active compounds, which were near 6.8% of everything screened.
Pf Dd2 growth = blocks growth of Plasmodium falciparum Dd2 parasites. P. falciparum Dd2 growth, SYBR Green, 72 h; hits give low values. activity change, % at 10 µM. 94,000 tested, 2.3% active; in the data active = activity change below about -80%; inconclusive = no clear call, values can overlap the other calls
C diff HTS = inhibitors of Clostridium difficile growth. Clostridium difficile clinical isolate growth, OD600, 24 h; hits give low values. growth activity, negative = inhibition, % at 16 µg/mL (by protocol). 86,000 tested, 0.25% active. AID 1259249;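 active = mean growth activity at or below -80% and every replicate also at or below -80%; inconclusive = mean at or below -80% but some replicate above -80%; inactive = mean growth activity above -80%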;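 also: 0% = DMSO wells and -100% = levofloxacin 16 µg/mL wells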
T cruzi growth-1 = T. cruzi proliferation inhibition; T. cruzi beta-gal in NIH3T3, GalScreen luminescence, 90 h; inhibition, % at 8.34 µM; 77,000 tested, 5.9% active;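 active = mean inhibition above about 93%, with at least 55% of replicates each passing it, limit read from the data, passing the limit was not always enough; inconclusive = only one of those two conditions holds; inactive = neither condition holds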
T cruzi growth-2 = Trypanosoma cruzi proliferation inhibition | shares compounds with T cruzi growth-1 | T. cruzi beta-gal in NIH3T3, GalScreen luminescence, 90 h | inhibition, % at 8.35 µM | 5,600 tested, 72% active;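 active = mean replicate inhibition above about 95% and at least 55% of replicates individually reaching it, limit read from the data; inconclusive = only one of the two criteria is met; inactive = neither criterion is met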
T cruzi growth-3 = Trypanosoma cruzi proliferation inhibition; shares compounds with T cruzi growth-1; T. cruzi beta-gal in NIH3T3, GalScreen luminescence, 90 h; inhibition, % at 2.09 µM; 5,600 tested, 21% active; AID 651740;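 active = mean inhibition above about 95%, with at least 55% of replicates also reaching it, limit read from the data; inconclusive = meets just one of the two conditions; inactive = meets neither condition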;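 also: plate controls were neutral control median for no effect and positive control median for full effect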
3T3 cytotox = NIH/3T3 (mouse) viability loss | shares compounds with T cruzi growth-1 | NIH/3T3 viability, CellTiter-Glo ATP luminescence, 90 h | cytotoxicity (signal decrease), % at 8.35 µM | 5,600 tested, 14% active | AID 651742;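 active = mean signal decrease across replicates above about 35% based on untreated-well scatter, with enough replicates individually passing, limit read from the data; inconclusive = no rule stated though some were filed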;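 also: 0% = median of neutral control wells and 100% = median of positive control wells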
NIH3T3 tox 2 = kills mouse NIH/3T3 fibroblasts. shares compounds with T cruzi growth-1. NIH/3T3 viability, CellTiter-Glo ATP luminescence, 90 h. inhibition, % at 24.9 µM. 5,600 tested, 56% active. AID 651744;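 active = mean loss of cell viability signal at or above a set limit, and enough replicates individually reaching it; inconclusive = meets only the mean limit or only the replicate share; inactive = meets neither condition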;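 also: 0% = median of neutral control wells and 100% = median of positive control wells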
Numbers without * were called inactive; ? = inconclusive; / = no result given; ! = a repeat was not active.

SMILES | Pf Dd2 growth | C diff HTS | T cruzi growth-1 | T cruzi growth-2 | T cruzi growth-3 | 3T3 cytotox | NIH3T3 tox 2
CC(C)C#Cc1ccc([C@H]2[C@@H](CO)N3CCCCN(C(=O)Nc4ccccc4)C[C@@H]23)cc1 | 7 | -11 | 113* | 107* | 67 | 41* | 34*
CCCNC(=O)Nc1ccc2c(c1)OC[C@@H](C)N(Cc1ccccn1)C[C@@H](C)[C@@H](OC)CN(C)C2=O | -44 | / | 13 | / | / | / | /
CC=Cc1ccc2n(c1=O)C[C@@H]1[C@@H](CO)[C@H](C(=O)N3CCc4ccccc4C3)N(C(=O)COC)[C@H]21 (mixture of isomers) | 23 | 4 | / | / | / | / | /
CC(C)CC#Cc1ccc2c(c1)O[C@H](CN(C)C(=O)NC1CCCC1)[C@@H](C)CN([C@@H](C)CO)S2(=O)=O | 3 | 0 | 125* | 103* | 81 | 6 | 103*
CC(C)CC#Cc1cnc2c(c1)C(=O)N([C@H](C)CO)C[C@@H](C)[C@@H](CN(C)S(=O)(=O)c1cn(C)cn1)O2 | 16 | -1 | 49 | / | / | / | /
Cc1noc(C)c1S(=O)(=O)Nc1ccc2c(c1)C(=O)N([C@@H](C)CO)C[C@H](C)[C@@H](CN(C)S(=O)(=O)c1cn(C)cn1)OCCCC[C@@H](C)O2 | 8 | 4 | 41 | / | / | / | /
CCN(C[C@H]1N[C@H](CO)[C@H]1c1ccc(C2=CCCC2)cc1)C(=O)c1cccnc1 | 10 | 5 | -13 | / | / | / | /
O=C(C[C@H]1CC[C@H]2[C@@H](COC[C@@H](O)CN2Cc2ccc(Oc3ccccc3)cc2)O1)N1CCN(c2ccccc2)CC1 | -76 | 60 | 127* | 101* | 57 | -32 | 104*
C[C@H](CO)N1C[C@H](C)[C@@H](CN(C)C(=O)c2ccccc2F)Oc2cc(C#CCN(C)C)ccc2S1(=O)=O | -34 | -3 | 81 | / | / | / | /
C/C=C/c1cnc2c(c1)C(=O)N([C@H](C)CO)C[C@H](C)[C@@H](CN(C)C(=O)NC1CCCC1)O2 | 4 | 18 | 32 | / | / | / | /
O=C(C[C@H]1CC[C@@H]2[C@H](COC[C@@H](O)CN2S(=O)(=O)c2ccc(F)cc2)O1)NCc1ccc(Cl)c(Cl)c1 | -16 | -1 | -15 | / | / | / | /
COc1ccccc1NC(=O)N1CCCCN2[C@@H](CO)[C@H](c3ccc(-c4cccc(C#N)c4)cc3)[C@@H]2C1 | -39 | 16 | 93 | / | / | / | /
C[C@H]1CN([C@@H](C)CO)C(=O)c2cc(/C=C/c3ccccc3)cnc2O[C@H]1CN(C)C(=O)C1CCOCC1 | -1 | 0 | 62 | / | / | / | /
Cc1noc(C)c1NC(=O)Nc1ccc2c(c1)C(=O)N([C@@H](C)CO)C[C@@H](C)[C@H](CN(C)Cc1ccc(C(F)(F)F)cc1)OCCCC[C@@H](C)O2 | -52 | 5 | 95 | / | / | / | /
CCC(=O)N1[C@H](CO)[C@@H](c2ccccc2)C12CN(Cc1ccccc1F)C2 | -41 | 4 | / | / | / | / | /
C[C@@H]1CCCCO[C@H](CN(C)S(=O)(=O)c2ccc(Cl)cc2)[C@H](C)CN([C@@H](C)CO)C(=O)c2cc(NC(=O)C3CCCCC3)ccc2O1 | -80 | -7 | 108* | 103* | 84 | -8 | 24
Cc1ccccc1-c1ccc(C2[C@@H]3CN(C(=O)Nc4ccc(F)cc4)C[C@H]2N3)cc1 (stereo partly specified) | -39 | 50 | / | / | / | / | /
C[C@H]1CN([C@@H](C)CO)S(=O)(=O)c2ccc(C3=CCCCC3)cc2O[C@H]1CN(C)S(=O)(=O)c1ccc(F)cc1 | -83* | 14 | 125* | 109* | 105* | -10 | 50*
C[C@@H]1CN([C@@H](C)CO)S(=O)(=O)c2ccc(-c3ccccc3F)cc2O[C@@H]1CN(C)CC1CC1 | -38 | -15 | / | / | / | / | /
CCCC#Cc1ccc([C@@H]2[C@H](CO)N3CCCCN(C(=O)c4ccc5c(c4)OCO5)C[C@@H]23)cc1 | -24 | -9 | ? | 106* | 38 | 30 | 103*
N#C[C@@H]1[C@H](c2ccc(-c3ccccc3)cc2)[C@@H](CO)N1C(=O)Cc1ccccc1 | -19 | 10 | 101* | 108* | 51 | 21 | 53*
C[C@@H]1CN([C@@H](C)CO)C(=O)Cc2cc(NC(=O)c3ccncc3)ccc2O[C@@H]1CN(C)C | 6 | -4 | / | / | / | / | /
O=C(Nc1cc(F)ccc1F)N1[C@@H]2CNC[C@H]1C2c1ccc(/C=C/c2ccccc2)cc1 (stereo partly specified) | -51 | 29 | / | / | / | / | /
CCCN(C)C[C@H]1Oc2ncc(C#CC3CC3)cc2C(=O)N([C@@H](C)CO)C[C@@H]1C | -56 | 1 | 76 | / | / | / | /
N#C[C@H]1[C@H](c2ccc(C#CC3CC3)cc2)[C@H](CO)N1S(=O)(=O)c1ccccc1 | -70 | 1 | 101* | 103* | 109* | -1 | 34*
SMILES | Pf Dd2 growth | C diff HTS | T cruzi growth-1 | T cruzi growth-2 | T cruzi growth-3 | 3T3 cytotox | NIH3T3 tox 2
CCCNC(=O)C[C@@H]1C[C@H]2c3cc(N(C)C)ccc3O[C@H]2[C@@H](CO)O1 | 10 | -2 | 28 | / | / | / | /
Cc1noc(C)c1S(=O)(=O)Nc1ccc2c(c1)C(=O)N([C@H](C)CO)C[C@@H](C)[C@@H](CN(C)Cc1ccc(Cl)c(Cl)c1)OCCCC[C@H](C)O2 | -75 | 7 | 75 | / | / | / | /
C[C@@H]1CCCCO[C@H](CN(C)C(=O)Nc2ccccc2)[C@H](C)CN([C@H](C)CO)C(=O)c2cc(NC(=O)Cc3ccccc3)ccc2O1 | -68 | / | 29 | / | / | / | /
CO[C@@H]1CN(C)C(=O)c2ccc(NC(=O)C3CC3)cc2OC[C@H](C)N(Cc2cc(F)ccc2F)C[C@H]1C | -48 | / | 3 | / | / | / | /
C/C=C/c1ccc2c(c1)O[C@H](CN(C)C(=O)Nc1ccc(C(F)(F)F)cc1)[C@H](C)CN([C@H](C)CO)S2(=O)=O | -1 | 7 | 100* | 96* | 90 | 38* | 90*
CCCNC(=O)N1[C@H](CO)[C@@H](c2ccc(-c3cccc(OC)c3)cc2)[C@@H]1C#N | -21 | -2 | 86 | / | / | / | /
O=C(Nc1ccccc1Cl)N1[C@@H]2CNC[C@H]1C2c1ccc(/C=C/c2ccccc2)cc1 (stereo partly specified) | -42 | 13 | / | / | / | / | /
C[C@@H]1CCCCO[C@@H](CN(C)Cc2ccccc2)[C@H](C)CN([C@H](C)CO)C(=O)c2cc(NC(=O)Nc3ccccc3)ccc2O1 | -76 | / | 103* | 106* | 70 | 8 | 105*
C[C@@H]1CN([C@H](C)CO)S(=O)(=O)c2ccc(C#CC(C)(C)O)cc2O[C@H]1CN(C)C(=O)C1CC1 | 8 | / | 105* | 45 | 8 | 29 | 42*
